Assay outcomes deposited in PubChem BioAssay by National Center for Advancing Translational Sciences (NCATS).
A selection: hits, their analogues and other compounds. The true share with any hit is near 18%.
DT40 TDP1 no CPT: qHTS for Inhibitors of human tyrosyl-DNA phosphodiesterase 1 (TDP1): qHTS in cells in absence of CPT | DT40 Tdp1-/- hTDP1 cells, no CPT, ATP luminescence, 48 h | Potency, µM (highest dose often 46.2 µM), for inactives: top-dose activity change, negative = growth inhibition, hits mostly inhibitors | 15% of 420,000 active; note: potency is the fitted concentration of half-maximal effect; % is set by controls: 0 for no effect and ±100 for the full control effect; nearly all actives have a fitted effect of over 55% in size
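Luminescent ATP content (CellTiter-Glo) served as the growth readout. Knockout chicken DT40 cells expressing human TDP1 were exposed to compounds without camptothecin for a minimum 48 hr at 37 °C.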
HepG2 tox: kills HepG2 cells in TGF-b inhibitor counter-screen | AID 588856 | Potency, µM (titrated, usually from 46.1 µM), for the others: at the top dose activity change, negative = cytotoxicity, hits mostly cytotoxic | HepG2 CAGA-GFP viability, ATP luminescence, 18 h | 0.76% of 410,000 active; note: potency is the fitted concentration of half-maximal effect
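CellTiter-Glo luminescence gave cytotoxicity after 18 hours at 37 degrees C. The cells were HepG2 CAGA-GFP in 1% FBS DMEM, stimulated with 500 pg/mL TGF-beta after compound addition. %Activity was normalised to no-cell wells (complete cell-killing) and DMSO (no toxicity), and curves were fitted and classified.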
DT40 TDP1 CPT: growth inhibition of DT40 Tdp1-/-;hTDP1 cells with camptothecin (screen for TDP1 inhibitors); chicken DT40 Tdp1-/-;hTDP1 cells + 20 nM CPT, ATP luminescence, 48 h; Potency, µM (top dose mostly 46.2 µM), without a hit: at the top dose activity change, negative = growth inhibition, usual class: inhibitors; 12% of 420,000 active; AID 686979; note: potency is the fitted concentration of half-maximal effect; % is set by controls: 0 for no effect and ±100 for the full control effect; nearly all actives have a fitted effect of over 55% in size
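Cell growth measured by CellTiter-Glo luminescence after a minimum 48 h, 37 C compound exposure with 20 nM CPT in Tdp1-knockout DT40 cells stably expressing hTDP1, seeded 400/well; qHTS titration format.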
TDP1 inh: TDP1 (human) enzyme inhibition; Q9NUW8; recombinant TDP1, AlphaScreen DNA substrate cleavage; 0.28% of 350,000 active; Potency, µM (highest dose often 130 µM), for inactives: top-dose activity change, negative = inhibition, actives largely listed as inhibitors; note: potency is the fitted concentration of half-maximal effect; % is set by controls: 0 for no effect and ±100 for the full control effect; nearly all actives have a fitted effect of over 40% in size
Target sequence (Q9NUW8 whole entry, looked up): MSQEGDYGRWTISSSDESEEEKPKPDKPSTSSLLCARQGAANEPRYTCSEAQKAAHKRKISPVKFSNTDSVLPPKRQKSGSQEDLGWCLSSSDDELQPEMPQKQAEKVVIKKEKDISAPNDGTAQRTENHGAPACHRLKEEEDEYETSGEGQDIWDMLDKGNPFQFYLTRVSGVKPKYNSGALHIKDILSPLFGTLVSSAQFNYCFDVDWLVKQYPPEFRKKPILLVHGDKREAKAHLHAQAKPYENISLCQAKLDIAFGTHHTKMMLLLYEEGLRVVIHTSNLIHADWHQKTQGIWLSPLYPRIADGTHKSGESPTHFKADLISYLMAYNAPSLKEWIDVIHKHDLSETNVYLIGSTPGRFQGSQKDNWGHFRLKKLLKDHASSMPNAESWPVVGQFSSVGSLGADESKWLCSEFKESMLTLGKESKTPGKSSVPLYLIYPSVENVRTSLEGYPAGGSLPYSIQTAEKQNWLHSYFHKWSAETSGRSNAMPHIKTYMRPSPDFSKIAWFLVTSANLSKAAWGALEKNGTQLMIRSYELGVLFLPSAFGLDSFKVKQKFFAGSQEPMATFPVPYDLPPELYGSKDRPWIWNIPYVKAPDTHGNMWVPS
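Enzyme-compound mixtures sat 15 min at room temperature, followed by a 5 min reaction with 15 nM final substrate and 10 min with AlphaScreen beads. Recombinant human Tdp1 was used at 1 nM final.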
TGFb inhibitor: TGF-b pathway inhibition; AID 588855; Potency, µM (highest dose often 46.1 µM), for inactives: at the top dose activity, negative = inhibition, usual class: inhibitors; 1.2% of 410,000 active; HepG2 CAGA-GFP TGF-b/SMAD3 reporter, GFP fluorescence, 18 h; TGF-beta stimulated, 500 pg/mL final; note: potency is the fitted concentration of half-maximal effect; % is set by controls: 0 for no effect and ±100 for the full control effect; nearly all actives have a fitted effect of over 65% in size
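Inhibition of TGF-beta-driven CAGA-GFP reporter expression in HEPG2 cells is measured by cellular GFP fluorescence after 18 h stimulation with 500 pg/mL recombinant TGF-beta in 1% FBS medium at 37 degrees C.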
IL-1B inflam inh: inhibitors of inflammasome signaling (IL-1 beta secretion) | THP-1 LPS/ATP IL-1B secretion, AlphaLISA, 16 h; stronger effect = lower value | activity change, % at 57.5 µM | 4.7% of 360,000 active | AID 743279; in the data active = activity change below about -50%; inconclusive = mostly about -30% to -49%; note: % is set by controls: 0 for no effect and ±100 for the full control effect
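Secreted IL-1B measured by AlphaLISA bead assay after 16 h compound exposure of THP-1 cells; compounds (final up to 57.5 uM) added 1 h before LPS (250 ng/mL) and ATP (1.25 mM) stimulation; lower signal means less secretion.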
* marks the source's active call; other numbers are inactive results; u = inconclusive; x = no result given; [ ] = remark or other dose. Unless noted, calls come from the whole dose curve; as a rule, active = well fitted curve in the direction sought with a large enough effect; inconclusive = small, poorly fitted or top-dose-only effect, or another doubt; inactive = no such curve, though single readings can be large; an effect the other way counts as inactive or inconclusive.

SMILES	DT40 TDP1 no CPT	HepG2 tox	DT40 TDP1 CPT	TDP1 inh	TGFb inhibitor	IL-1B inflam inh
CN(CC(=O)Nc1ccc(F)cc1)C(=O)c1cccc(S(=O)(=O)N2CCN(c3ccc(F)cc3)CC2)c1	13µM*	-25%	15µM*	x	-15%	-16
O=C1c2ccccc2C(c2nnnn2-c2ccc3c(c2)OCCO3)N1CCc1ccccc1F (centres undefined)	u	x	15µM*	x	x	9
CCOC(=O)N(C)c1c(CC)nc2c(OCc3ccc(F)c(F)c3)cccn12	21µM*	-41%	u	x	-16%	-7
COc1cc(OC)c(NC(=O)C(NS(=O)(=O)c2cccc3nsnc23)c2ccccc2)cc1Cl (centres undefined)	u	-27%	u	2%	-23%	x
O=C(N/N=C/c1cccc(C(F)(F)F)c1)c1ccc(O)cc1	-25%	3%	5%	0%	5%	-81*
CCc1nn(C(C)C(=O)N2CCN(Cc3ccccc3)CC2)c(=O)c2cc3occc3n12 (centres undefined)	u	-2%	u	0%	7%	-4
COc1cc2cc(CN(CCN3CCOCC3)C(=O)Nc3ccc(F)cc3)c(=O)[nH]c2cc1OC	-13%	-17%	-6%	-3%	4%	-12
COc1ccc(OCC(=O)Nc2cc(NC(=O)c3ccco3)ccc2OC)cc1	u	-19%	-15%	5%	5%	-55*
Clc1ccc2[nH]c3c(N4CCC5(CC4)OCCO5)ncnc3c2c1	18µM*	-28%	23µM*	7%	5%	u
Cc1nc2ccccn2c1C(=O)NCc1cccnc1	4%	7%	-3%	7%	-8%	31
CN(CC(=O)Nc1ccccc1Br)C(=O)CNC(=O)c1ccco1	0%	8%	-3%	-8%[0.505 µM]	9%	17
COc1cc2c(Nc3ccc(Br)cc3F)ncnc2cc1OCC1CCN(C)CC1	4.7µM*	x	4.7µM*	x	x	x
COc1cccc(C2c3c(ncn(-c4cccc(C#N)c4)c3=N)Oc3ccc4ccccc4c32)c1 (centres undefined)	x	x	x	3%	x	x
CC1CCC(NC(=O)c2ccc3c(c2)N(Cc2cccc(Cl)c2)C(=O)c2ccccc2S3=O)CC1 (centres undefined)	-23%	0%	-26%	2%	-8%	x
Cc1cc(Oc2nc3c(C)cccn3c(=O)c2/C=C(\C#N)S(=O)(=O)c2ccc(Cl)cc2)ccc1Cl	23µM*	-7%	u	-3%	-1%	-10
COC(=O)[C@@]12C[C@@H](CC(=O)NCC34CC5CC(CC(C5)C3)C4)C(=O)N(Cc3ccccc3)C1=CCC(C)(C)C2	21µM*	x	u	x	x	-29
CC(=O)n1cc(C(C[N+](=O)[O-])SCCN)c2ccccc21 (centres undefined)	5.2µM*	-95%	5.2µM*	11%	u	-97*
CCc1ccc(/C=C2\SC(=S)N(CCCC(=O)N3CCCC3)C2=O)cc1	u	-23%	u	x	-4%	-29
O=C(CCn1cccn1)NCc1ccc(Cl)cc1	0%	0%	2%	5%	-5%	x
Cn1cc(C(=O)N/N=C/c2cccc(O)c2)ccc1=O	-8%	2%	0%	-2%	-8%	5
O=C(O)CNS(=O)(=O)c1ccc(Br)s1	-8%	-3%	-9%	4%	-2%	22
CCOc1ccc(CNC(=O)Cn2c(=O)c3cccn3c3ccc(F)cc32)cc1OC	-22%	-9%	-18%	3%	-22%	x
Cc1ccc(NC(=O)CCn2c(=O)c3cccn3c3ccccc32)cc1C	18µM*	3%	u	6%	u	61
Cc1ccc(C)c(NC(=O)/C(C#N)=C/c2ccc[nH]2)c1	-22%	-2%	18µM*	2%	-21%	-1
CCC1CN(C(=O)Nc2cccc(OC)c2)c2ccccc2O1 (centres undefined)	23µM*	-14%	u	4%	-27%	x
SMILES	DT40 TDP1 no CPT	HepG2 tox	DT40 TDP1 CPT	TDP1 inh	TGFb inhibitor	IL-1B inflam inh
CCN(CC)S(=O)(=O)c1cc(NC(=O)C2CC(=O)N(Cc3ccccc3)C2)ccc1Cl (centres undefined)	16µM*	-33%	u	2%	u	-14
CN(C)Cc1cc(CCNC(=O)c2ccc(Cl)cc2)ccc1O	u	-8%	0%	1%	-2%	0
COc1ccc(/C=C/C(=O)OCC(=O)NC2CC2)c(OC)c1	2%	4%	u	1%	8%	-19
Cc1onc(-c2c(F)cccc2Cl)c1C(=O)N1CCc2ccccc21	u	-7%	u	5%	16%	11
COc1cccc(C(=O)Nc2ccccc2-c2nnc(-c3ccc(C(C)(C)C)cc3)o2)c1	u	6%	u	8%	14%	x
COc1cccc2cc(C(=O)NCc3ccccc3)c(=N)oc12	u	-3%	21µM*	3%	-15%	-105*
CCCCNC(=S)Nc1ccc2[nH]c(=O)[nH]c2c1	6%	0%	-1%	0%	1%	4
Clc1ccccc1OCCN1CCC(Cc2ccccc2)CC1	u	-123%	u	-1%	u	u
CC(CNC(=O)Cn1ccc2cc(S(=O)(=O)N3CCCC3)ccc21)c1ccccc1 (centres undefined)	23µM*	-17%	18µM*	4%	-21%	8
